Assay outcomes: PubChem, NMMLSC
Sampled rows, rich in hits. Any-hit rate of the full collection: about 1.2%.
GSH bead fluor – compound fluoresces at 488/530 nm on GSH beads. GSH beads flow cytometry, compound fluorescence 488/530 nm; hits give high values. fluorescence (KMESF) at 10 µM. 0.25% of 190,000 active; in the data active means fluorescence above about 89;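 further: glutathione beads carrying GST-tagged Bcl family fusion proteins plus one bare bead set; values are compound well signal with DMSO vehicle wells as background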
RGS7-Gao reg – human RGS7-Galphao interaction regulation; P09471; Multiplexed bead flow cytometry, RGS7-Galphao binding; actives lie on both sides; binding response (% of control), % at 10 µM; 0.35% of 220,000 active; in the data active means binding response below about 49% or above about 150%; inconclusive means no clear call, values can overlap the other calls; inactive means in between;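 further: fluorescent Galphao held in activated GDP-AlF4 state binding bead-coupled RGS7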
Target sequence (P09471 whole entry, looked up): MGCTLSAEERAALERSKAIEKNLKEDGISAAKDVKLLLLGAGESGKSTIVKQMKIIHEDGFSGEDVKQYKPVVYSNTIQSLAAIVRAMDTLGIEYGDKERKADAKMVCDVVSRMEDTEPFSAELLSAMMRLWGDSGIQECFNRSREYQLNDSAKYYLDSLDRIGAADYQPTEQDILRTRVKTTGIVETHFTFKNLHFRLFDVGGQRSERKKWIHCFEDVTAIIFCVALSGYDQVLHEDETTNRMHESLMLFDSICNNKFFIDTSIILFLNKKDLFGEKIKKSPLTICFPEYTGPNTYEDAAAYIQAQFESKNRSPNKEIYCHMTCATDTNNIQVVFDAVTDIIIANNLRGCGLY
RGS8-Gao reg – modulates binding of RGS8 to human Galphao | 0.34% of 220,000 active | multiplexed bead flow cytometry; actives lie on both sides | P09471 | response (percent of control binding), % at 10 µM; in the data active means response below about 60% or above about 140%; inactive means in between;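 further: Galphao activated as the GDP aluminium fluoride complex binding bead-coupled RGS8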
Avidin fluor – avidin bead compound fluorescence profile | fluorescence (KMESF) at 10 µM | Avidin beads, compound fluorescence 488/530 nm, flow cytometry; hits give high values | 0.38% of 220,000 active; in the data active means fluorescence above about 47
RGS16-Gao HTS – modulates binding between human RGS16 and Galphao; O15492+P09471; bead-based flow cytometry RGS16-Galphao binding, fluorescence; actives lie on both sides; binding response (% of control), % at 10 µM; 0.38% of 220,000 active; AID 1441;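 further: Galphao activated by GDP with aluminum fluoride before binding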
RGS4-Gao reg – modulates binding of RGS4 to human Galphao; 0.33% of 220,000 active; binding response (% of control), % at 10 µM; Multiplexed bead flow cytometry; actives lie on both sides; in the data active means binding response below about 49% or above about 150%; inactive means in between;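 further: fluorescent Galphao activated with aluminum fluoride binding bead-coupled RGS4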
RGS-Gao – regulators of human RGS4-Galphao interaction; shares compounds with RGS16-Gao HTS; multiplexed bead flow cytometry, RGS–Galpha-o binding; RGS4–Galpha-o binding response, % at 10 µM; 99% of 1,600 active; AID 1504;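 further: fluorescently labeled Galpha-o bound to GDP with aluminium fluoride binding biotinylated RGS beads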
Biotin-avidin – biotin-avidin bead binding disruption counter-screen; AID 1783; 1,700 tested, under 10 active; shares compounds with RGS16-Gao HTS; streptavidin beads, fluorescein-biotin binding, flow cytometry; inhibition, % at 10 µM;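 active means inhibition above 50%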;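 further: median green fluorescence of gated singlet beads compared with DMSO control wells; 0% = DMSO wells and 100% = complete loss of bead fluorescence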
RGS8-Gao confirm – confirmation of regulators of human RGS8-Galphao interaction; shares compounds with RGS16-Gao HTS; bead-based flow cytometry RGS8-Galphao binding, fluorescence; actives lie on both sides; binding response (% of control), % at 10 µM; 3% of 1,700 active; AID 1836; in the data active means binding response below about 72% or above about 130%; inactive means in between;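 further: Galphao activated as GDP AlF4 complex before binding bead RGS8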
RGS7-Gao confirm – confirmation of regulators of human RGS7-Galphao interaction | response (percent of control binding), % at 10 µM | 7.8% of 1,700 active | bead-based flow cytometry RGS7-Galphao binding; actives lie on both sides | shares compounds with RGS16-Gao HTS; in the data active means response below about 75% or above about 130%; inactive means in between;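 further: fluorescent Galphao activated with GDP and aluminum fluoride binding bead-coupled RGS7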
RGS16-Gao conf – confirmation of regulators of human RGS16-Galphao interaction; response (% of control binding), % at 10 µM; 4% of 1,700 active; bead-based flow cytometry, RGS16-Galphao binding; actives lie on both sides; shares compounds with RGS16-Gao HTS; AID 1838; in the data active means response below about 74% or above about 130%; inactive means in between;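 further: Galphao activated as the GDP aluminium fluoride complex binding bead-coupled RGS16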
RGS4-Gao single – RGS4-Galphao interaction regulation, single point confirmation. shares compounds with RGS16-Gao HTS. RGS4-Galphao binding, multiplexed bead flow cytometry; actives lie on both sides. binding response (% of control), % at 10 µM. 4% of 1,700 active. AID 1840; in the data active means binding response below about 74% or above about 130%; inactive means in between
RGS19-Gao single – RGS19-Galphao interaction regulation, single point confirmation; AID 1841; shares compounds with RGS16-Gao HTS; 5% of 1,700 active; response (percent of control binding), % at 10 µM; bead-based flow cytometry RGS19-Galphao binding; actives lie on both sides; in the data active means response below about 50% or above about 160%; inactive means in between;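 further: 100% = no compound control and 0% = blank background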
Target sequence (P09471 whole entry, looked up): as above
Target sequence (P49795 whole entry, looked up): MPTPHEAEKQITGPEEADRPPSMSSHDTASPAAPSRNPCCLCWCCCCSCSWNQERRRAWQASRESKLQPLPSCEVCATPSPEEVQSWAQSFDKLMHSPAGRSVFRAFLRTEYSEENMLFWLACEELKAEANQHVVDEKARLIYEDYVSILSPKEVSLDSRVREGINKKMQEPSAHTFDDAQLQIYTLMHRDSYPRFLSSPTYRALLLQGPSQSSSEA
* marks the source's active call; other numbers are inactive results; ? = inconclusive; . = no result shown; [ ] = dose if it differs, or a comment. Unless noted, how the calls were made is not given here.

SMILES	GSH bead fluor	RGS7-Gao reg	RGS8-Gao reg	Avidin fluor	RGS16-Gao HTS	RGS4-Gao reg	Biotin-avidin	RGS8-Gao confirm	RGS7-Gao confirm	RGS16-Gao conf	RGS4-Gao single	RGS19-Gao single	others
Cc1ccc(C2=NN3C(=O)c4ccccc4C3C2)cc1 (stereo not drawn)	.	?	63.6	1	39.5	26.2*	-1.8	101.9	98.2	102.0	101.1	112.6
Cc1cc(C)nc(SCC(=O)Nc2nonc2N)n1	19	105.9	102.1	6	100.4	101.2	.	.	.	.	.	.
Cc1ccc(NC(=O)c2ccc3c(c2)C(=O)N(CC2CCCO2)C3=O)cc1C (stereo not drawn)	9	102.8	103.2	7	109.0	100.1	.	.	.	.	.	.
O=C(O)C1C2CCC(C2)C1C(=O)NCc1ccco1 (stereo not drawn)	5	90.7	95.8	8	96.8	95.3	.	.	.	.	.	.
Nc1nc(-c2ccc(Cl)cc2)cc(C(F)(F)F)n1	8	117.7	142.1*[activator]	7	280.1	126.2	-2.5	102.5	150.7*[activator]	111.5	126.3*[activator]	127.9	RGS-Gao=126.2*
CC1CCN(c2ccccc2N)CC1	33	152.8*[activator]	130.9	5	166.8	163.2*[activator]	1.2	91.0	83.2	85.0	87.5	48.4*
CCCc1nc2c(o1)CC(CC(C)SCC)CC2=O (stereo not drawn)	44	-1.3*	7.4*	-4	-7.1*	-7.5*	1.4	98.8	99.4	97.1	97.3	106.5
O=C(c1cccc(C(F)(F)F)c1)c1c[nH]c(C(=O)NCCCN2CCOCC2)c1	13	?	101.3	14	103.1	103.0	.	.	.	.	.	.
COC(=O)C(C)NC(=S)N1CCN(c2c(F)cc3c(=O)c(C(=O)O)cn(C4CC4)c3c2OC)CC1C (stereo not drawn)	.	?	93.5	4	89.8	93.7	.	.	.	.	.	.
CCC(CC)C(=O)NCCc1ccc(OC)cc1	34	.	.	.	.	237.7*[activator]	2.3	97.3	97.4	97.2	98.4	99.4
CCOC(=O)c1ccc(NC(=O)CSC(=S)N2CCOCC2)cc1	72	102.2	103.6	11	102.7	102.3	.	.	.	.	.	.
Cc1ccc(C)n1-c1cccc(C(=O)O)c1	7	22.0*	49.2*	2	91.2	84.0	.	.	.	.	.	.	RGS-Gao=84.0*
Cc1cc(NC(=O)CSc2nc(-c3ccccc3)cs2)no1	40	.	.	.	.	.	-0.6	98.1	99.5	96.8	98.9	117.5
COc1ccc(CNC(=O)CN(CC2CCCO2)C(=O)CNS(=O)(=O)c2ccccc2)cc1 (stereo not drawn)	4	208.6*[activator]	85.8	171*	121.7	128.6	1.6	102.2	99.8	100.3	101.2	85.6	RGS-Gao=128.6*
COc1ccc(C(=O)OCc2cc3cccc(C)c3[nH]c2=O)cc1	19	90.2	97.0	6	98.6	93.5	.	.	.	.	.	.
COc1ccc(/C=C/CN2CCC(CO)(Cc3ccccc3Cl)CC2)cc1	13	101.5	103.8	11	109.7	99.4	.	.	.	.	.	.
Cc1ccc(CNC(=O)Cn2cccc2C(=O)c2ccccc2)cc1	42	119.0	.	.	.	102.3	-2.4	100.8	94.0	100.2	100.3	93.3
O=C(Nc1ccc(C(=O)O)cc1)Nc1cccc([N+](=O)[O-])c1	8	121.2	149.5*[activator]	15	660.3	121.8	1.7	99.6	101.8	100.5	100.6	94.5	RGS-Gao=121.8*
Cc1onc(-c2ccc(Cl)cc2Cl)c1-c1csc(N/N=C/c2ccccc2)n1	.	?	96.6	5	96.6	94.6	.	.	.	.	.	.
C=CCn1c(CNC(=O)c2ccccc2F)nnc1SCc1nc2ccccc2c(=O)[nH]1	10	.	.	.	.	.	-0.8	98.0	96.4	97.2	97.1	89.5
Cc1ccccc1NC(=O)COC(=O)c1cc(=O)c2ccccc2o1	15	37.0*	48.2*	9	35.3	40.8*	-0.5	103.9	100.8	106.2	102.6	107.8
Cc1ccc2oc(C(=O)NCc3ccc4c(c3)OCO4)c(C)c2c1	10	99.8	101.2	7	100.5	100.8	.	.	.	.	.	.
CC1CN(C(NC(=O)c2ccccc2)C(Cl)(Cl)Cl)CC(C)O1 (stereo not drawn)	11	142.0	120.1	4	103.5	150.1*[activator]	-1.1	104.6	107.2	106.0	105.4	96.2
CCN1c2ccc(S(=O)(=O)N3CCOCC3)cc2N(Cc2ccc(OC)cc2)C1C (stereo not drawn)	11	49.9*	58.7*	16	49.5	48.4*	-0.5	99.9	95.6	95.5	97.2	96.5
CCOC(=O)C1CCCN(C(=O)Cn2sc3nc(C)cc(C)c3c2=O)C1 (stereo not drawn)	18	95.3	58.0*	2	17.5*	89.5	-1.3	61.1*	74.9*	15.6*	73.1*	15.4*	RGS-Gao=89.5*
SMILES	GSH bead fluor	RGS7-Gao reg	RGS8-Gao reg	Avidin fluor	RGS16-Gao HTS	RGS4-Gao reg	Biotin-avidin	RGS8-Gao confirm	RGS7-Gao confirm	RGS16-Gao conf	RGS4-Gao single	RGS19-Gao single	others
NC(=S)NNC(=O)c1cccc(Br)c1	19	100.5	102.1	29	104.1	104.6	.	.	.	.	.	.
COc1ccc(/C(C)=N\O)cc1OC	.	?	98.9	5	98.0	102.5	.	.	.	.	.	.
CC1(C)Cc2c(sc(NC(=O)/C=C/C(=O)O)c2C#N)CO1	.	?	102.0	4	102.7	102.1	.	.	.	.	.	.
Cc1onc(-c2c(Cl)cccc2Cl)c1C(=O)c1ccccc1	.	?	106.2	3	104.4	105.8	.	.	.	.	.	.
Cc1nc(SCC(=O)Nc2cc(C(N)=O)cc(C(N)=O)c2)c2c(C)c(C)sc2n1	.	?	68.1	3	58.0	59.4	.	.	.	.	.	.
CCn1c(C)nc2cc(C(=O)N/N=C/c3ccccc3)ccc21	23	96.7	101.4	13	97.8	97.7	.	.	.	.	.	.
Cn1c(COc2ccccc2)nnc1SCC(=O)Nc1ccc2c(c1)OCO2	9	84.9	77.1	8	-20.9*	83.3	0.4	96.7	96.8	97.2	97.7	89.1	RGS-Gao=83.3*
